Legend:
Experiment in all cases: PBM binding z-score (relative to random genomic background probes); higher = stronger binding; sequences stand for … in GC…GCGATTGACAGCGTAGAATGAAGG
[1] = system: RARb homodimer (NR concentration 270 nM)
Summary of the method: (§1)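 The probes on custom Agilent 4×180K protein-binding microarrays were double-stranded, with 34-nt variable regions bearing direct-repeat seeds, single-nucleotide variants, half-site ablations and random human genomic background sequences. Incubation lasted 1 h with ligand-free nuclear receptor dimers in PBS pH 7.4, 2% milk, 0.02% Triton X-100, 1 mM DTT, 0.2 mg/mL BSA and 0.4 mg/ml salmon testes DNA. Antibodies against each partner (one per run) detected bound dimers, and fluorescence scans were regression-normalized. Binding z-scores take the random background probes as reference.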

[2] = system: RARg:RXRa (NR concentration 270 nM, RXRa partner concentration 90 nM)
Summary of the method: as §1

[3] = system: RARg homodimer (NR concentration 270 nM)
Summary of the method: as §1

[4] = system: RXRa DBDmut IVT, anti-RXR (DBD mutation: RXRa K156A/R161A, NR concentration 90 nM)
Summary of the method: as §1

[5] = system: RXRa homodimer (NR concentration 180 nM)
Summary of the method: as §1

[6] = system: THRa:RXRa (NR concentration 90 nM, RXRa partner concentration 90 nM)
Summary of the method: as §1

[7] = system: THRa homodimer (NR concentration 90 nM)
Summary of the method: as §1

[8] = system: VDR homodimer (NR concentration 270 nM)
Summary of the method: as §1

| Sequence | PBM binding z-score [1] | PBM binding z-score [2] | PBM binding z-score [3] | PBM binding z-score [4] | PBM binding z-score [5] | PBM binding z-score [6] | PBM binding z-score [7] | PBM binding z-score [8] |
| --- | --- | --- | --- | --- | --- | --- | --- | --- |
| AGTCAAAGTTCACTTGGTAACGTAAGATTCAGCT | 3.71 | 4.88 | 5.66 | 4.24 | 3.44 | 1.6 | -0.48 | 4.05 |
| TTACCAAGGTGAAACGTCGTTGATGCACGCCTTG | 0.238 | 0.69 | 0.555 | 0.0137 | 1.01 | 1.59 | 0.421 | -0.415 |
| GCGACTGCGGCATCAGCAGGTTACCATAACTTAA | 0.0981 | -0.378 | -0.604 | -0.332 | 0.0443 | 0.0329 | 0.0125 | -0.566 |
| ACAGACAGGTCATGAAGGTAACTCAGGCTATCAT | 3.05 | 4.63 | 4.19 | 1.69 | 4.56 | 3.12 | 0.575 | 1.23 |
| CGAACTAGGTCGTTGACAGGACAGTGAATAGTAA | 0.711 | 1.6 | 1.2 | 1.18 | 0.488 | 1.33 | 0.0428 | 0.716 |
| CCTGCTAGGTTAATGGTCAGCTAAAGCAGCTCGC | 0.863 | 0.422 | 0.563 | 0.452 | 0.173 | 0.215 | -0.284 | -0.175 |
| GCAGACACGTGAAACGCAGGTAACTCAGGGTGGC | -0.78 | -0.43 | -0.333 | -0.425 | -0.324 | 0.299 | -0.673 | -0.988 |
| ATCTCTAGGTAATCAAGTTCAGTGAATGCCGAAC | 1.24 | 0.838 | 0.72 | 0.825 | 0.439 | 1.26 | 0.487 | 2.59 |
| CCTAGCAGGCCCATCTGGGTCACTCAAGGCTTGA | 1.64 | 0.5 | 0.267 | -1.2 | 0.768 | 2.23 | 0.0226 | -0.0686 |
| TCTTGTAGACCAGCAGGTTAAGAAAGCTGGCCAA | 0.0516 | -0.0399 | -0.6 | 0.357 | 0.393 | 0.00833 | -0.609 | -0.234 |
| CGAACTAGGTCAAGGACAGTCAATCTCCGCACGC | 3.32 | 3.79 | 4.63 | 1.46 | 2.57 | 3.19 | 1.96 | 0.563 |
| TTACCAAGGTGAAGGTCGCTGATCCCTCTGTAGA | 2.03 | 1.72 | 1.7 | -0.269 | 1.85 | 2.41 | 0.612 | -0.248 |
| CCTCGGAGGACAACAGGAAGTCAGAGCTGCCAGA | 0.0796 | 0.396 | 1.06 | 0.139 | -0.479 | 0.205 | -0.14 | -0.542 |
| CCTATCAGGCCAGGGTCACTCAAGCATTTCGCTT | 2.88 | 3.19 | 2.62 | 0.325 | 3.65 | 3.19 | 1.36 | 1.33 |
| ATCTCTAGATAACAAGTTCAGTGAAAGAGAGGAC | 1.37 | 0.77 | 0.933 | 0.583 | 0.621 | 0.754 | 0.108 | 2.72 |
| GGAACGAGGGCAATGTTGATAGCATCTGTCGACG | 0.983 | 1.08 | 1.66 | 1.93 | 0.843 | 0.966 | -0.016 | 0.72 |
| GCTGCTAGTTCAGGTTGGTCAGCTAACGGGTACG | 0.833 | 0.083 | 0.586 | 1.19 | -0.153 | -0.00713 | -0.222 | 0.636 |

| Sequence | PBM binding z-score [1] | PBM binding z-score [2] | PBM binding z-score [3] | PBM binding z-score [4] | PBM binding z-score [5] | PBM binding z-score [6] | PBM binding z-score [7] | PBM binding z-score [8] |
| --- | --- | --- | --- | --- | --- | --- | --- | --- |
| CAAACTAGGTCCCAGAGGTCAAAGTCCGTGCGTA | 4.35 | 5.07 | 4.38 | 2.04 | 5.62 | 3.67 | 1.58 | 3.87 |
| TCATATAGGTATATGCTAGGTGAAAGTCCGATCT | 0.347 | 0.291 | 0.277 | 1.6 | 0.588 | 1.23 | 0.758 | -0.0233 |
| TCGTATAGGTAAACAGGTGAAAGTCCGTAAGTTA | 1.14 | 0.368 | 0.358 | 1.41 | 0.637 | 0.794 | 0.786 | 0.302 |
| ATACCAAGGTGATCGTGAGGTCGTTGATACTAAC | 1.73 | 2.06 | 1.03 | 0.728 | 1.38 | 3.4 | 2.63 | 2.83 |
| GCTCGGAGGACACGGTCAGAGCTTTGTCCGTAGA | 1.35 | 0.822 | 1.71 | 0.29 | -0.503 | 1.36 | 0.245 | -0.453 |
| ATCTCGAGGTAAAAGTTCAGTGAATCCCGAGGAT | 2.35 | 2.35 | 1.86 | 0.47 | 2.58 | 1.99 | 0.159 | 0.883 |
| AGGATGAGGTTACCAAAGATCAGGGAAACGCTTG | 1.18 | 1.94 | 1.65 | 0.402 | 2.51 | 2.67 | 1.29 | 0.534 |
| AGAATGAGGTTACCAAAGATCAGGGACACGCTTG | 1.72 | 2.29 | 1.89 | 1.2 | 2.64 | 3.33 | 2.17 | 0.768 |
| TCTTGTAGATCAAGCAGGTTAACAAAGCCTGAGT | 0.14 | 0.253 | 0.0907 | 0.714 | 0.594 | 0.705 | -0.265 | 0.178 |
| TAGCCTACGTCATGGGCCAGTATACCACGCGAAC | -0.00941 | -0.29 | -0.1 | -0.76 | -0.0748 | -0.335 | -0.4 | -0.575 |
| ATCGAAAGGTCGTGTGGTGAGTATACAGAAAGGC | 2.97 | 4.21 | 3.83 | 2.19 | 4.59 | 2.39 | 0.842 | 2.03 |
| AGAACGAGGGCACGCTGAGTTGATATCAGAGTAG | 1.18 | 2.05 | 2.32 | 2.08 | 1.32 | 1.89 | -0.269 | 1.71 |
| CCTAGCAGGCCAATCTGGGACACTCAAGGCTTGA | -0.286 | -0.31 | 0.0826 | -0.25 | -0.458 | 3.08 | -0.247 | -0.728 |
| TAGAGTAGGTTAGTCGGGGCATTCAGCCAACATA | 0.711 | 0.539 | 0.52 | -0.0578 | 0.327 | 1.42 | 0.443 | 1.03 |
| CGTCCAAGGTCAAGGTCAGTGCAAGAGACTCGAA | 5.45 | 6.95 | 7.95 | 3.52 | 6.56 | 4.21 | 3.91 | 3.18 |
| GATACAGGGTCAGCTAGAGCCCAGAGTATGGAAA | 2.3 | 4.4 | 4.33 | 1.25 | 4.08 | 2.43 | 0.0746 | 0.264 |
| TCTTGTAGATCAGCAGGTTAAAAAAGCTGGCCAA | 0.0977 | -0.388 | -0.402 | 0.516 | 0.184 | 0.165 | -0.53 | -0.268 |
